# Measurements reported in PubChem BioAssay AID485317 (Broad Institute, 2010).
# Screen size: about 290,000 compounds; about 11,000 (3.8%) were called active. Many of the other results were omitted from the sample, so actives are more common in it than they were. Unmarked numbers belong to inactive results.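 How the source made its calls: active means mean replicate inhibition above about 79%, with every replicate also reaching it (limit read from the data); inconclusive means only one of the two criteria met; inactive means mean below limit and not every replicate reaching it.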
# Molecular target: FAD-linked sulfhydryl oxidase ALR (Homo sapiens) (UniProt P55789)
# Assay: inhibitors of human ALR sulfhydryl oxidase, primary screen, biochemical, H2O2 detection, HRP-luminol luminescence, single point (AID 485317)
# Conditions: purified ALR, DTT oxidation, active compounds read high, concentration not given here
# Chain of FAD-linked sulfhydryl oxidase ALR (Homo sapiens) (P55789 whole entry, looked up): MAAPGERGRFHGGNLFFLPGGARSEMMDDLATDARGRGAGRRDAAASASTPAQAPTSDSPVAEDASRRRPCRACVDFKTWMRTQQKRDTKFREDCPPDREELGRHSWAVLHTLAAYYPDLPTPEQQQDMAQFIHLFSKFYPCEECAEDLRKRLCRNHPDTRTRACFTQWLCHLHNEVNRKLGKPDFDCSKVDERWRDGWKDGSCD
row,SMILES,inhibition
1,CCCCN(C1CCS(=O)(=O)C1)S(=O)(=O)c1ccc(C(C)C)cc1 (stereo unspecified),-1.06%
2,S=C(NCc1ccco1)NCc1ccccc1Cl,-9.19%
3,CCCC[C@@H]1CN=C(N)N1CCCC,4.8%
4,CCCn1c(C)cc(-c2csc(NC(=O)CCc3nc4ccccc4c(=O)[nH]3)n2)c1C,-8.89%
5,O=C(O)CC1=C(Nc2ccccc2)C(=O)N(c2ccccc2)C1c1ccc(Cl)cc1 (stereo unspecified),96.7% (active)
6,O=C(CCCN1C(=O)/C(=C\c2ccccc2)SC1=S)Nc1ccccc1O,1.84%
7,COC(OC)c1ccnc(SCc2ccccc2Cl)n1,-8.94%
8,O=S(=O)(O)Oc1c[nH]c2ccccc12,-3.63%
9,N#Cc1ccsc1NC(=O)CN1CCCCC1,3.1%
10,COc1ccc(CNC(=O)/C(C#N)=C/c2cccc(OC)c2OC)cc1,12.6%
11,CCc1ccc(Nc2n[n+](-c3ccccc3)c(-c3cccc(Cl)c3Cl)s2)cc1,-4.3%
12,Cc1cc(=O)oc2c(C)c(OC(C)C(=O)NC3CCN(Cc4ccccc4)CC3)ccc12 (stereo unspecified),2.88%
13,COc1ccc2ccn(C)c2c1,7.82%
14,COc1ccccc1C1C2=C(COC2=O)Nc2cc3c(cc21)OCO3 (stereo unspecified),97.9% (active)
15,C[C@H](CO)N1C[C@H](C)[C@@H](CN(C)C(=O)NC2CCCCC2)Oc2ccc(NC(=O)c3ccncc3)cc2C1=O,-4.41%
16,Cc1ccc(-c2nc(C)sc2CC(=O)O)cc1,99.3% (active)
17,Cn1c(=O)[nH]c(=O)c2c1[nH]c(=S)n2Cc1ccccc1,86.9% (active)
18,N#CC1(NC(=O)COC(=O)Cc2n[nH]c(=O)c3ccccc23)CCCCC1,-18.6%
19,CC1CCN(C(=O)/C(=C\c2ccccc2)NC(=O)c2ccccc2)CC1,8.11%
20,CCOC(=O)c1cc(Sc2ccccc2N)cc(C(=O)OCC)n1,-11.9%
21,CCc1ccc(/C=C2\SC(N3CCOCC3)=NC2=O)cc1,-8.77%
22,CCCC(O)(c1ccc(OC)cc1)C(CN(C)C)c1ccccc1 (stereo unspecified),98.6% (active)
23,Cc1ccc(OCc2nc3ccccc3n2C)cc1,-6.95%
24,COc1ccc(C2(c3ccc(OC)cc3)NC(=O)N(CC(=O)Nc3cc(C)on3)C2=O)cc1,-0.145%
25,CCOc1cc(C(=S)N2CCOCC2)ccc1O,2.75%
26,Oc1ccc(-c2[nH]ncc2-c2nc3ccccc3s2)c(O)c1,83.3% (active)
